{"source": "PubChem BioAssay", "note": "Potency and affinity values are given separately. A number with no mark means an inactive call. The rule behind the calls is not given here."}
{"assay": "A549 cell cytotoxicity, dose response, cytotoxicity control, plate reader, cherry-pick, antagonist series (AID 743412);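 note: 0% = neutral control wells and -100% = positive control wells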", "conditions": "series mostly up to 26 µM; activity change, negative = cytotoxicity: at the top concentration"}
{"smiles": "CCOC(=O)Nc1ccc(N2CCOCC2)c(S(=O)(=O)Nc2ccc(Cl)cc2)c1", "activity change, negative = cytotoxicity": "19.4% [at 6 µM]"}
{"smiles": "COc1ccc(NC(=O)N(C)C[C@@H]2OCCCC[C@H](C)Oc3ccc(NC(=O)NC4CCCCC4)cc3C(=O)N([C@H](C)CO)C[C@@H]2C)cc1", "activity change, negative = cytotoxicity": "15.2%"}
{"smiles": "COc1ccc(S(=O)(=O)Nc2ccc3c(c2)C(=O)N([C@H](C)CO)C[C@H](C)[C@H](CN(C)S(=O)(=O)c2ccc(F)cc2)OCCCC[C@@H](C)O3)cc1", "activity change, negative = cytotoxicity": "18.9%"}
{"smiles": "C[C@@H]1CN([C@@H](C)CO)C(=O)c2cc(NS(C)(=O)=O)ccc2O[C@@H](C)CCCCO[C@@H]1CN(C)Cc1ccc(C(F)(F)F)cc1", "activity change, negative = cytotoxicity": "-2.61%"}
{"smiles": "C=CCNC(=O)c1c(Cl)nc(C)c([N+](=O)[O-])c1C", "activity change, negative = cytotoxicity": "-3.38%"}
{"smiles": "COc1ccc(S(=O)(=O)N2CCCCN3[C@H](CO)[C@H](c4ccc(-c5cccnc5)cc4)[C@@H]3C2)cc1", "activity change, negative = cytotoxicity": "-9.19%"}
{"smiles": "Cc1ccc2nc(NC(=O)CCCC(=O)O)sc2c1", "activity change, negative = cytotoxicity": "-1.41%"}
{"smiles": "Cc1cc(C(=O)COC(=O)c2cccn2C)c(C)n1Cc1ccco1", "activity change, negative = cytotoxicity": "32.2%"}
{"smiles": "O=C(O)c1ccc(N/N=C/c2ccc3ncccc3c2)cc1", "activity change, negative = cytotoxicity": "-0.811%"}
{"smiles": "C[C@H](CO)N1C[C@H](C)[C@H](CN(C)C(=O)Nc2ccc(F)cc2)OCCCC[C@H](C)Oc2ccc(NC(=O)NC3CCCCC3)cc2C1=O", "activity change, negative = cytotoxicity": "-13.2%"}
{"smiles": "C[C@H](CO)N1C[C@H](C)[C@H](CN(C)Cc2ccccc2)Oc2c(NS(=O)(=O)c3cn(C)cn3)cccc2C1=O", "activity change, negative = cytotoxicity": "25.1%"}
{"smiles": "O=C(NCCc1ccccc1)c1ccc2c(c1)OCO2", "activity change, negative = cytotoxicity": "77.8%"}
{"smiles": "CCN(CC)S(=O)(=O)c1cc(C(=O)OCC(=O)Nc2ccc(-c3nc4ccc(C)cc4s3)cc2)ccc1F", "activity change, negative = cytotoxicity": "-16.6%"}
{"smiles": "COc1cccc(C(=O)Nc2ccc3c(c2)OC[C@@H](C)N(CC2CC2)C[C@H](C)[C@H](OC)CN(C)C3=O)c1", "activity change, negative = cytotoxicity": "-9.39%"}
{"smiles": "O=C(NCCOc1ccccc1)[C@@H]1CCCN1C(=O)c1cccs1", "activity change, negative = cytotoxicity": "2.03%"}
{"smiles": "CC(C)N(C(=O)Nc1ccc2nsnc2c1)C(C)C", "activity change, negative = cytotoxicity": "3.48%"}
{"smiles": "Cc1cc(Cl)ccc1OCCCC(=O)Nc1cc(S(=O)(=O)N2CCOCC2)ccc1N1CCOCC1", "activity change, negative = cytotoxicity": "0.867%"}
{"smiles": "C[C@@H]1CN([C@@H](C)CO)C(=O)c2cccc(NC(=O)Nc3ccc(C(F)(F)F)cc3)c2O[C@H]1CN(C)C(=O)Nc1cccc2ccccc12", "activity change, negative = cytotoxicity": "-3.89%"}
{"smiles": "O=C(Nc1cc(S(=O)(=O)Nc2ccccc2Cl)ccc1O)c1ccc(F)cc1F", "activity change, negative = cytotoxicity": "78.2%"}
{"smiles": "CO[C@@H]1CN(C)C(=O)c2ccc(NC(=O)C3CC3)cc2OC[C@@H](C)NC[C@@H]1C", "activity change, negative = cytotoxicity": "8.85%"}
{"smiles": "O=C(C[C@H]1C=C[C@@H](NC(=O)C2CCC2)[C@H](CO)O1)NCCCN1CCOCC1", "activity change, negative = cytotoxicity": "7.56%"}
{"smiles": "CC(C)NC(=O)Nc1ccc2c(c1)C(=O)N([C@H](C)CO)C[C@@H](C)[C@H](CN(C)S(C)(=O)=O)OCCCC[C@H](C)O2", "activity change, negative = cytotoxicity": "16.1%"}
{"smiles": "COc1ccc(-c2noc(CCC(=O)N3CCN(c4ccc(Cl)cc4)CC3)n2)cc1", "activity change, negative = cytotoxicity": "66.4%"}
{"smiles": "Cc1cccn2c(CNCC3(c4ccccc4)CCCC3)c(C(=O)N3CCOCC3)nc12", "activity change, negative = cytotoxicity": "-11.5%"}
{"smiles": "Cn1cnc(S(=O)(=O)N2C[C@@H](O)COC[C@H]3O[C@H](CC(=O)NC4CCCC4)CC[C@@H]32)c1", "activity change, negative = cytotoxicity": "34.3%"}
{"smiles": "CCc1nc(Sc2nnnn2-c2ccccc2)c2c3c(sc2n1)CCCC3", "activity change, negative = cytotoxicity": "-5.65%"}
{"smiles": "Cc1ccc2nc(-c3ccc(NC(=O)c4cccnc4)cc3)oc2c1", "activity change, negative = cytotoxicity": "-1.26%"}
{"smiles": "C[C@H](CO)N1C[C@H](C)[C@@H](CN(C)S(=O)(=O)c2cccs2)Oc2c(cccc2N(C)C)C1=O", "activity change, negative = cytotoxicity": "21.8% [at 12 µM]"}
{"smiles": "C[C@H](CO)N1C[C@H](C)[C@@H](CN(C)CC2CCOCC2)Oc2ncc(Br)cc2C1=O", "activity change, negative = cytotoxicity": "0.128%"}
{"smiles": "COc1ccc(-c2cc(C(=O)N3CCOCC3)no2)cc1", "activity change, negative = cytotoxicity": "6.5%"}
{"smiles": "COc1ccc(-n2sc3ccc(F)cc3c2=O)cc1", "activity change, negative = cytotoxicity": "-28.4%"}
{"smiles": "COc1ccc(-c2cc(C(=O)N3CCCC3)no2)cc1", "activity change, negative = cytotoxicity": "12.5%"}
{"smiles": "CC(=O)c1c(C)[nH]c(C(=O)CN2C(=O)NC(C)(c3ccc(C)cc3)C2=O)c1C", "note": "(centres undefined)", "activity change, negative = cytotoxicity": "15%"}
{"smiles": "O=C(NCc1ccc(F)cc1)c1cc(C2CCCCN2S(=O)(=O)c2cccs2)on1", "note": "(centres undefined)", "activity change, negative = cytotoxicity": "-5.46%"}
{"smiles": "C[C@H](CO)N1C[C@H](C)[C@H](CN(C)C(=O)Nc2ccc3c(c2)OCO3)OCCCC[C@H](C)Oc2ccc(NC(=O)NC3CCCCC3)cc2C1=O", "activity change, negative = cytotoxicity": "12.5%"}
{"smiles": "O=C(O)c1ccc(Nc2nc3c(s2)CCCC3)cc1", "activity change, negative = cytotoxicity": "25.7% [at 12 µM]"}
{"smiles": "CC1(c2ccccc2Cl)NC(=O)N(CC(=O)N2CCc3ccccc32)C1=O", "note": "(centres undefined)", "activity change, negative = cytotoxicity": "-2.38%"}
{"smiles": "CC(C)(C)NC(=O)c1cccc(NC(=O)c2ccc3c(c2)C(=O)N(C(C)(C)C)C3=O)c1", "activity change, negative = cytotoxicity": "12.8% [at 12 µM]"}
{"smiles": "C=CCNc1nc(-c2cc3ccccc3o2)cs1", "activity change, negative = cytotoxicity": "-3.11%"}
